Assay results taken from PubChem BioAssay AID2112 (National Center for Advancing Translational Sciences (NCATS), 2009).
Hit rate of the full screen: of about 240,000 compounds, about 15 (0.006%) were called active. Calls follow the shape of the dose curve; as a rule, active = well fitted inhibition curve with a large enough effect; inconclusive = small, poorly fitted or top-dose-only effect, or effect the other way, or another doubt; inactive = no such curve, though single readings can be large or run the other way. The list is a sample of the results.

Each molecule was assayed against Lysosomal alpha-glucosidase (Homo sapiens) (UniProt P10253) (assay: qHTS Assay for Inhibitors and Activators of Human alpha-Glucosidase From Spleen Homogenate). Conditions: 4-MU-alpha-glucoside fluorescence; series mostly up to 79.9 µM.
Text: NIH Chemical Genomics Center [NCGC] NIH Molecular Libraries Probe Production Centers Network [MLPCN] MLPCN Grant: R03 MH084841-01 Assay Submitter (PI): Wei Zheng NCGC Assay Overview: Alpha-glucosidase is responsible for the hydrolysis of terminal, non-reducing 1,4-linked alpha-D-glucose residues, which releases alpha-D-glucose. It is a lysosomal hydrolase that is required for the degradation of a small percentage (1-3%) of cellular glycogen in humans. Deficiency of this enzyme results in glycogen-storage disease type II (GSDII), also referred to as Pompe disease, an autosomal recessive disorder. Structurally normal glycogen is accumulated in the lysosomes and cytoplasm in affected patients, primarily in muscle tissues. Excessive glycogen storage within lysosomes may interrupt normal functioning of other organelles and leads to cellular injury. In turn, this leads to enlargement and dysfunction of the entire organ involved (eg: cardiomyopathy and muscle weakness). It has been reported that the improper folding and trafficking of alpha-glucosidase resulting from genetic mutations may account for a significant number of Pompe patients. […] We optimized this alpha-glucosidase assay in 1536-well plate format for identification of novel small molecule inhibitors or activators with structures other than the sugar analogs in order to develop new pharmacological chaperones. In particular, this assay is directed towards discovering compounds active in a more natural setting, tissue homogenate, that may have been missed by screens of the purified enzyme under more stringent conditions.
NCGC Assay Protocol Summary: This is a fluorogenic enzyme assay with 4-methylumbelliferyl-alpha-D-glucopyranoside as the substrate and human spleen homogenate containing alpha-glucosidase as the enzyme preparation. Upon hydrolysis of this fluorogenic substrate, the resulting product, 4-methylumbelliferone (which excites at 365 nm and emits at 440 nm) can be detected by a fluorescence plate reader. Data were normalized to the controls for basal activity (without enzyme) and 100% activity (with enzyme). The AC50 values were determined from concentration-response data modeled with the standard Hill equation. Assay buffer: 50 mM citric acid (titrated with potassium phosphate to pH 5.0), 0.01% Tween-20 (pH 5.0 is an optimal condition for this enzyme assay) 1536-well assay protocol for the alpha-glucosidase from human spleen homogenate: (1) Add 2 ul/well spleen homogenate (1 ug) (2) Add 23 nL compounds in DMSO solution. The final titration was 0.5 nM to 58 uM. (3) Add 2 ul of substrate (1 mM final) (4) Incubate at 37 C for 40 min (5) Add 2 ul stop solution (1M NaOH and 1M Glycine mixture, pH 10) (6) Detect the assay plate in a ViewLux plate reader (PerkinElmer) with Ex=365 nm and Em=440nm. Keywords: Alpha-glucosidase, Pompe Disease, pharmacological chaperone, chaperone therapy, high throughput screening, alpha-glucosidase inhibitor, MLSMR, MLSCN, NIH Roadmap, qHTS and NCGC

outcome, inactive:
BrC1C(Br)C(Br)C(Br)C(Br)C1Br (stereo not drawn)
CCCC(Cl)CCCC(Cl)CCC(Cl)CCC(Cl)CCC(Cl)CCCC(Cl)CCC (stereo not drawn)
O=C(NC(CC(=O)N1CCN(c2ccccc2)CC1)c1ccccc1)c1ccccc1Cl (stereo not drawn)
CC1(C)Cc2cccc(OCC(=O)N3CCN(c4ccc([N+](=O)[O-])cc4)CC3)c2O1
O=C1C2C(c3ccccc3)CC=CC2C(c2ccoc2)N1Cc1ccccc1 (stereo not drawn)
COC(=O)CCc1ccccc1S(=O)(=O)N(CCC(=O)OC)Cc1ccccc1
C=CCSC(CC)(CC)C(N)=O
C/C(=N\NC(=S)Nc1ccc(C)cc1)c1cc2ccccc2o1
O=C(OCC(COC(=O)c1ccccc1)(COC(=O)c1ccccc1)COC(=O)c1ccccc1)c1ccccc1
Nc1nc2c(ncn2[C@@H]2O[C@H](COP(=O)(O)OP(=O)(O)OP(=O)(O)O)[C@@H](O)C2O)c(=O)[nH]1 (stereo partly drawn)
C[C@H]1CCC[C@@]2(C)CCCC[C@]12O
CCC(C(=O)Nc1ccc(C(C)C)cc1)c1ccccc1 (stereo not drawn)
COc1ccc(C2/C=C\CN(C(=O)c3ccc(C)cc3)C(Cc3ccccc3)C(=O)N2Cc2ccc(F)cc2)cc1 (stereo not drawn)
CC(C)CC(COCc1ccc(Cl)cc1)N1CCN(C(=O)c2ccc(C(F)(F)F)cc2)CCC1=O (stereo not drawn)
COc1ccc(C(CCN2CCOCC2)c2c(OC)cc(OC)c3c2OC(=O)CC3c2ccc(OC)cc2)cc1 (stereo not drawn)
Cc1ccc(Nc2nc(C)cc(C)c2C(N)=O)cc1
O=C(CN1C(=O)NC(Cc2ccccc2)(Cc2ccccc2)C1=O)NCC1CCCCC1
C=C1CCN(C(CC(C)C)C(=O)NCc2cc(OC)c(OC)c(OC)c2)S(=O)(=O)c2ccccc21 (stereo not drawn)
CCOC(=O)C(=CNNc1ccsc1C(=O)OC)C(=O)OCC
CCCCN(CC)CCNC(=O)CCNC(=O)Cn1ccc2ccccc2c1=O
O=C(CCCc1ccccc1)NCc1ccccc1
COC(=O)c1c(C)[nH]c(C(=O)/C=C/c2ccc(Cl)cc2)c1C
O=c1ccn([C@@H]2O[C@H](COP(=O)(O)OP(=O)(O)OP(=O)(O)O)[C@@H](O)[C@H]2O)c(=O)[nH]1
COCOc1cc(OC)ccc1C(=O)/C=C/c1ccc([N+](=O)[O-])cc1
CC(C)CO
CC(=O)Nc1ccc(S(=O)(=O)N2N=NC3C2C2CC4C3(CN(C(=O)OC(C)(C)C)S4(=O)=O)O2)cc1 (stereo not drawn)
O=C(CCN1CCCCC1)N=Nc1c(O)[nH]c2ccccc12
CC(=O)OCC(NC(=O)C(Cc1ccccc1)NC(=O)OC(C)(C)C)C1OC(n2ccc(=O)[nH]c2=O)C(OC(C)=O)C1OC(C)=O (stereo not drawn)
COc1ccc(NC(=O)c2sc(N3CCOCC3)nc2-c2ccccc2)c(OC)c1
S=C(NNC(=S)NC1CC2CCC1C2)NC1CC2C=CC1C2 (stereo not drawn)
O=S(O)S(=O)(=O)O
COc1ccc(-c2ccc(OC)c(C3C4C=CCC(C)C4C(=O)N3Cc3ccccc3)c2)cc1C (stereo not drawn)
COC(=O)c1ccc([C@@H](O)[C@H](C)C(=O)CC(=O)OC(C)(C)C)cc1
O=C(Cc1c[nH]c2ccccc12)N/N=C/c1cccc(F)c1
CCN(CC)CCNCc1ccc(OCc2ccc(Cl)nc2)c(OC)c1
N#CC1=C(N)Oc2[nH]c(=S)[nH]c(=O)c2C12C(=O)Nc1ccccc12 (stereo not drawn)
C/C(=N\NC(=O)c1cc2c(s1)CCC(C)C2)c1cccnc1 (stereo not drawn)
O=C(Nc1cccc(CCc2ccccn2)c1)c1ccc(Cl)cc1
C=C1/C(=C\C=C2\CCCC3(C)C2CCC3C(C)/C=C/C(O)C2CC2)CC(O)CC1O (stereo not drawn)
Clc1ccc(C2=CSC3=Nc4cccc5cccc(c45)N23)cc1
CCOc1ccc(CN2CCN(Cc3ccc(C)o3)CC2CCO)cc1 (stereo not drawn)
COc1ccc(NC(C(=O)Nc2cccc(C(C)=O)c2)c2ccccc2)cc1 (stereo not drawn)
N#CCC(=O)N/N=C/c1ccc(SCC(=O)Nc2ccccc2)o1
O=C(O)c1ccc(/C=C2/SC(=S)N(c3cccc(C(F)(F)F)c3)C2=O)cc1
O=c1cc(-c2ccc(O)cc2)oc2c(-c3cc(-c4cc(=O)c5c(O)cc(O)cc5o4)ccc3O)c(O)ccc12
COc1ccc([N+](=O)[O-])cc1NC(=O)C(C)OC(=O)C1c2ccccc2Oc2ccccc21 (stereo not drawn)
Cc1cc(C)nc(NS(=O)(=O)c2ccc(N/C=C\C(=O)c3cccs3)cc2)n1
CC(=O)N1CC[n+]2c(-c3ccc([N+](=O)[O-])cc3)csc21
